# A selection: hits, their analogues and other compounds. The true share with any hit is near 19%.
# HT1080 IDH1KD tx – qHTS for induction of synthetic lethality in tumor cells producing 2HG: qHTS for the HT-1080-IDH1KD cell line; HT-1080 IDH1 knockdown viability, ATP luminescence, 48 h; Potency, µM (doses to about 46.1 µM), usual class: cytotoxic; hit rate 2% among 360,000
#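 % activity derives from luminescence (CellTiter-Glo), normalised to DMSO and no-cell wells. HT-1080-IDH1KD cells, 750/well, had 48 h compound exposure at 37 °C.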
# IL1B secr inh – qHTS for Inhibitors of Inflammasome Signaling: IL-1-beta AlphaLISA Primary Screen. activity change, % at 57.5 µM. hit rate 4.7% among 360,000. THP-1 LPS/ATP IL-1B secretion, AlphaLISA, 16 h; active compounds read low; in the data active = activity change below about -50%; inconclusive = mostly about -30% to -49%
#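 THP-1 cells pretreated 1 hr with compounds (up to 57.5 uM final), then stimulated with LPS (250 ng/mL final) plus ATP (1.25 mM final); secreted IL-1B measured by AlphaLISA after 16 hr, decreased signal indicating inhibition.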
# HT1080-NT tox – qHTS for induction of synthetic lethality in tumor cells producing 2HG: qHTS for the HT-1080-NT fibrosarcoma cell line; HT-1080-NT fibrosarcoma viability, CellTiter-Glo ATP luminescence, 48 h; Potency, µM (top dose mostly 46.1 µM), hits mostly cytotoxic; hit rate 1.6% among 360,000; AID 686970, 2013;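 note: NT is the 2HG producing partner of a matched IDH1 knockdown line; nearly all actives have a fitted effect of over 55% in size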
#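 Luminescent CellTiter-Glo readout after 48 hours of compound exposure at 37 degrees C defined viability of HT-1080-NT cells. Activity was normalized to DMSO wells and cell-free media wells; concentration-response curves were fitted and assigned curve classes.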
# DT40 TDP1 CPT – qHTS for Inhibitors of human tyrosyl-DNA phosphodiesterase 1 (TDP1): qHTS in cells in presence of CPT | chicken DT40 Tdp1-/-;hTDP1 cells + 20 nM CPT, ATP luminescence, 48 h | Potency, µM (series often up to 46.2 µM), actives largely listed as inhibitors | hit rate 12% among 420,000; note: nearly all actives have a fitted effect of over 55% in size
#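 Chicken DT40 Tdp1-/- cells stably complemented with human TDP1 were seeded at 400 cells/well in medium containing 20 nM camptothecin, exposed to pin-transferred compounds, and grown at 37 °C for at least 48 hr. Viability was read as ATP luminescence.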
# TDP1 cell noCPT – qHTS for Inhibitors of human tyrosyl-DNA phosphodiesterase 1 (TDP1): qHTS in cells in absence of CPT; DT40 Tdp1-/- hTDP1 cells, no CPT, ATP luminescence, 48 h; Potency, µM (titrated, usually from 46.2 µM), most hits filed as inhibitors; hit rate 15% among 420,000; AID 686978, 2013; note: nearly all actives have a fitted effect of over 55% in size
#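 Cells were dispensed at 400 per well, compounds added by pin tool, plates incubated ≥48 hr at 37 °C, then CellTiter-Glo added for 30 min at room temperature before luminescence reading. Line: DT40 Tdp1-/- complemented with hTDP1; camptothecin omitted.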
# Hits are given with their value; . = inactive; ? = inconclusive; / = no result shown. Unless noted, calls come from the whole dose curve; as a rule, active = well fitted curve in the direction sought with a large enough effect; inconclusive = small, poorly fitted or top-dose-only effect, or another doubt; inactive = no such curve, though single readings can be large; an effect the other way counts as inactive or inconclusive.
SMILES,HT1080 IDH1KD tx,IL1B secr inh,HT1080-NT tox,DT40 TDP1 CPT,TDP1 cell noCPT
Cc1ccccc1N1CCN(C2CCCN(C(=O)CCN3CCCO3)C2)CC1 (stereo unspecified),.,.,.,.,.
Cc1ccc(Nc2nc(N)nc(CSc3nc(C)cc(C)n3)n2)cc1,.,.,.,.,.
O=C(Nc1ccc2c(c1)OCCO2)c1cccc2nc3ccccc3nc12,.,?,.,23µM,15µM
O=C(CSc1ccccn1)Nc1ccc(Cl)cn1,.,.,.,?,.
CC(C)CN1CC[C@@]2(CCCN(C(=O)c3cc(C(F)(F)F)cc(C(F)(F)F)c3)C2)C1,/,/,/,.,?
Cc1ccc(-c2cccc(OC(=O)c3ccccc3F)c2)cc1,.,.,.,.,.
Cc1ccc(Oc2nc3ccccn3c(=O)c2/C=C(\C#N)C(=O)Nc2c(C)n(C)n(-c3ccccc3)c2=O)c(C)c1,.,.,.,?,13µM
CC(=O)Nc1cc(-c2cccnc2)cn2c(-c3ccc(F)cc3)cnc12,.,.,.,?,23.1µM
O=C(Nc1nc2ccccc2[nH]1)C1CCCC1,.,?,.,.,.
O=C(NCc1ccco1)C12CN(Cc3ccccc3)CC1C(c1cccc([N+](=O)[O-])c1)=NO2 (stereo unspecified),.,.,.,?,18µM
CCOC(=O)N1CCc2c(sc3c2C(=O)NC(c2cc(OC)c(OC)c(OC)c2)N3)C1 (stereo unspecified),/,/,/,3.66µM,5.17µM
Cc1ccc(S(=O)(=O)/N=C2\C=C(NS(=O)(=O)c3ccccc3)C(=O)c3ccccc32)c(C)c1,.,.,.,14.6µM,?
CCOC(=O)c1c(-c2ccccc2)oc2ccc(OC)cc12,.,.,.,.,?
Cc1nn2cc(-c3cccc(Cl)c3)cnc2c1Br,?,.,.,?,5.8µM
N#C/C(=C\c1cccs1)C(=O)c1ccccc1Cl,?,-98,?,29µM,16µM
CCN[C@@H]1C[C@H](N)[C@@H](OC2OC(CN)=CCC2N)[C@H](O)[C@H]1O[C@H]1OC[C@](C)(O)[C@H](NC)[C@H]1O (stereo partly specified),/,/,/,.,.
COc1ccccc1NC(=O)CSc1nncn1N,.,.,.,.,.
CCCOc1cccc(C(=O)Nc2cc(-c3nc4ccccc4[nH]3)ccc2C)c1,/,/,/,16µM,16µM
Cc1ccc(OC(C)C(=O)N2CC(=O)Nc3ccccc32)cc1 (stereo unspecified),.,.,.,.,.
COc1cccc2cc(C(=O)NCc3ccccc3)c(=N)oc12,.,-105,.,21µM,?
C/C(CS(=O)(=O)c1ccc(Cl)c(Cl)c1)=N/NC(N)=S,.,.,.,18.4µM,5.8µM
Cc1ccccc1-c1cc(C(=O)NCc2ccc(OC(F)(F)F)cc2)n(CC2CC(c3cccnc3)=NO2)n1 (stereo unspecified),.,.,.,?,?
O=[N+]([O-])c1ccc(NCc2ccc(Cl)cc2)nc1,.,-78,.,.,.
C=CCOc1ccc(C2/C(=C(/O)c3ccc(OC)cc3)C(=O)C(=O)N2CCN2CCNCC2)cc1 (stereo unspecified),.,.,.,.,.
CCc1nc2ccc(C(=O)N(C)Cc3ccco3)cn2c1N(C)Cc1ccc(OC)cc1,.,?,.,?,?
SMILES,HT1080 IDH1KD tx,IL1B secr inh,HT1080-NT tox,DT40 TDP1 CPT,TDP1 cell noCPT
CCOC(=O)C(NC(=O)CCl)(Nc1sc(C)c(CC)c1C#N)C(F)(F)F (stereo unspecified),.,-107,?,?,6.5µM
Cc1ncc2c(c1CNC(=O)c1cncs1)CCN(C(=O)c1cccc(-c3cccc(F)c3)c1)C2,/,/,/,.,.
O=C(NC(c1ccc(-c2ccccc2)cc1)c1cnccn1)C1CCN(CCN2C(=O)c3ccccc3C2=O)CC1 (stereo unspecified),.,.,.,23.1µM,23.1µM
CSc1cccc(NC(=O)Cn2c(=O)n(Cc3ccccc3)c(=O)c3sc4ccccc4c32)c1,/,/,/,.,?
COc1ccc(-c2c(-c3ccc(S(C)(=O)=O)cc3)sc3ccc(OC)cc23)cc1,.,.,.,?,13µM
Cc1ccccc1OCC1Cn2c(nc3c2c(=O)[nH]c(=O)n3C)O1 (stereo unspecified),.,.,.,?,?
Cc1cccc(NC(=O)CCC(=O)c2cccs2)n1,.,.,.,.,.
Cn1c(=O)c2c(nc(N3CCN(c4ccc([N+](=O)[O-])cc4)CC3)n2C)n(C)c1=O,.,.,.,.,18µM
CCN(CC)C(=O)C1CCN(Cc2cccc(OCc3ccccc3)c2)CC1,.,.,.,.,?
CCN1C(=O)/C(=C\c2ccncc2)SC1=Nc1ccc(C)c(C)c1,.,-100,.,?,16µM
COc1ccc(Nc2ncnc3c2cnn3-c2cccc(C)c2)cc1OC,.,.,.,?,.
